Measurements reported in PubChem BioAssay.
A number with no mark means an inactive call. How the calls were made is not given here.

Tested on: Aerobactin synthetase IucA (Klebsiella pneumoniae hvKP1)
Assay: Biochemical IucA enzyme inhibition primary screen of the Spectrum library (AID 1346200);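 further: 100% = wells without compound and 0% = wells lacking enzyme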
Settings: malachite green pyrophosphate, A620, at 8 µM, active compounds read low

SMILES | activity remaining [%]
C=C1CC[C@@]2(OC1)O[C@H]1CC3C4CC=C5C[C@@H](O)C[C@@H](O)[C@]5(C)C4CC[C@]3(C)[C@H]1[C@@H]2C (some centres undefined) | 113
O=C1c2cccc(O)c2C(=O)c2c(O)cccc21 | 93.6
CCOc1ccc(NC(C)=O)cc1 | 97.1
C=CCCCCCCCCCCCC(O)CC(O)COC(C)=O (centres undefined) (tested in a mixture with another compound) | 81.7
Cc1onc(-c2c(Cl)cccc2Cl)c1C(=O)N[C@@H]1C(=O)N2[C@@H]1SC(C)(C)[C@@H]2C(=O)O | 121
CC(=O)OCC(=O)[C@@]1(O)[C@H](C)CC2C3CCC4=CC(=O)C=C[C@]4(C)[C@@]3(F)[C@@H](O)C[C@@]21C (some centres undefined) | 119
Oc1c(Cl)cc(Cl)c(Cl)c1Cc1c(O)c(Cl)cc(Cl)c1Cl | 118
CCCc1ncc(C[n+]2ccccc2C)c(N)n1 | 111
CCCCCCCCCCC[C@@H](C[C@H]1OC(=O)[C@H]1CCCCCC)OC(=O)[C@@H](CC(C)C)NC=O | 112
O[C@H]1[C@H](O)[C@@H](O)C2OC[C@H]1O2 | 119
COc1ccc2nc(S(=O)Cc3ncc(C)c(OC)c3C)[nH]c2c1 (centres undefined) | 126
O=C1[O][Bi][O]c2ccccc21 | 107
O=C1[C@H](CCC(O)c2ccc(F)cc2)[C@@H](c2ccc(O)cc2)N1c1ccc(F)cc1 (some centres undefined) | 122
CCc1c2c(nc3ccc(OC(=O)N4CCC(N5CCCCC5)CC4)cc13)-c1cc3c(c(=O)n1C2)COC(=O)[C@]3(O)CC | 90
